From the supplement of paper PMC9694430

How the values were obtained:
Experiment in all cases: thermal shift delta Tm vs DMSO control; higher = stronger stabilization (binding)
Details in all cases: 12.5 µM; protein concentration 2 µM
LOC_OS01G01410-cb001 = tested on: LOC_OS01G01410-cb001
Procedure, shortened: (§1)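 Thermal shift values come from differential scanning fluorimetry on purified rice kinase domains made in E. coli, with melting temperatures obtained from Boltzmann fits. Samples of 19.5 μl held 2 μM kinase, 100 mM potassium phosphate pH 7.5, 150 mM NaCl, 10% glycerol, 5 × SYPRO Orange and compound in DMSO, and were heated from 25°C to 95°C at 0.05°C/s. Each shift is a triplicate mean relative to the DMSO-only protein sample.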

LOC_OS01G02750-cb003 = tested on: LOC_OS01G02750-cb003
Procedure, shortened: as §1

LOC_OS01G10900-cb004 = tested on: LOC_OS01G10900-cb004
Procedure, shortened: as §1

LOC_OS01G13800-cb001 = tested on: LOC_OS01G13800-cb001
Procedure, shortened: as §1

LOC_OS01G14860-cb001 = tested on: LOC_OS01G14860-cb001
Procedure, shortened: as §1

LOC_OS01G21960-cb002 = tested on: LOC_OS01G21960-cb002
Procedure, shortened: as §1

LOC_OS01G39600-cb002 = tested on: LOC_OS01G39600-cb002
Procedure, shortened: as §1

LOC_OS01G48390-cb002 = tested on: LOC_OS01G48390-cb002
Procedure, shortened: as §1

LOC_OS01G51400-cb002 = tested on: LOC_OS01G51400-cb002
Procedure, shortened: as §1

LOC_OS01G52050-cb004 = tested on: T1, LOC_OS01G52050-cb004
T1 sequence (whole entry): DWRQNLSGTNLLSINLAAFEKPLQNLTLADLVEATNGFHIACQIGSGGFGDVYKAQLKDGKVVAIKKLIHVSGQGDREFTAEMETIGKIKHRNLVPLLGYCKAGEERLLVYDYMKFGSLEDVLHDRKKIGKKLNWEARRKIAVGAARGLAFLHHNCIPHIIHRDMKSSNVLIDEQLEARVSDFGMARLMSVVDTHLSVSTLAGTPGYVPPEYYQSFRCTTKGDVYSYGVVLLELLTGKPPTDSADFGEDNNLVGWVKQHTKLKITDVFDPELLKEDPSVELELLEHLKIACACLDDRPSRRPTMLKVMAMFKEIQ
Procedure, shortened: as §1

LOC_OS01G57100-cb003 = tested on: LOC_OS01G57100-cb003
Procedure, shortened: as §1

LOC_OS01G60330-cb001 = tested on: LOC_OS01G60330-cb001
Procedure, shortened: as §1

LOC_OS01G60700-cb002 = tested on: LOC_OS01G60700-cb002
Procedure, shortened: as §1

LOC_OS01G63280-cb003 = tested on: LOC_OS01G63280-cb003
Procedure, shortened: as §1

LOC_OS01G67340-cb003 = tested on: LOC_OS01G67340-cb003
Procedure, shortened: as §1

LOC_OS01G70970-cb002 = tested on: LOC_OS01G70970-cb002
Procedure, shortened: as §1

LOC_OS02G07810-cb001 = tested on: LOC_OS02G07810-cb001
Procedure, shortened: as §1

LOC_OS02G08530-cb003 = tested on: LOC_OS02G08530-cb003
Procedure, shortened: as §1

LOC_OS02G14120-cb001 = tested on: LOC_OS02G14120-cb001
Procedure, shortened: as §1

LOC_OS02G17970-cb001 = tested on: LOC_OS02G17970-cb001
Procedure, shortened: as §1
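Also: purified Escherichia coli-expressed rice kinase domain construct.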

Row | SMILES | thermal shift delta Tm (LOC_OS01G01410-cb001) [°C] | thermal shift delta Tm (LOC_OS01G02750-cb003) [°C] | thermal shift delta Tm (LOC_OS01G10900-cb004) [°C] | thermal shift delta Tm (LOC_OS01G13800-cb001) [°C] | thermal shift delta Tm (LOC_OS01G14860-cb001) [°C] | thermal shift delta Tm (LOC_OS01G21960-cb002) [°C] | thermal shift delta Tm (LOC_OS01G39600-cb002) [°C] | thermal shift delta Tm (LOC_OS01G48390-cb002) [°C] | thermal shift delta Tm (LOC_OS01G51400-cb002) [°C] | thermal shift delta Tm (LOC_OS01G52050-cb004) [°C] | thermal shift delta Tm (LOC_OS01G57100-cb003) [°C] | thermal shift delta Tm (LOC_OS01G60330-cb001) [°C] | thermal shift delta Tm (LOC_OS01G60700-cb002) [°C] | thermal shift delta Tm (LOC_OS01G63280-cb003) [°C] | thermal shift delta Tm (LOC_OS01G67340-cb003) [°C] | thermal shift delta Tm (LOC_OS01G70970-cb002) [°C] | thermal shift delta Tm (LOC_OS02G07810-cb001) [°C] | thermal shift delta Tm (LOC_OS02G08530-cb003) [°C] | thermal shift delta Tm (LOC_OS02G14120-cb001) [°C] | thermal shift delta Tm (LOC_OS02G17970-cb001) [°C]
1 | S=C(NCc1ccc2c(c1)OCO2)N1CCN(c2ncnc3c2oc2ccccc23)CC1 [Amuvatinib (MP-470)] | 0.66 | -0.56 | 0.77 | 1.03 | 0.42 | 0.46 | 0.21 | 0.88 | 0.31 | 1.3 | 1.62 | 1.4 | 1.01 | 0.5 | 0.84 | 0.42 | 1.04 | 1.09 | 0.42 | 1.14
2 | Cc1ccc(F)c(NC(=O)Nc2ccc(-c3cccc4[nH]nc(N)c34)cc2)c1 [Linifanib (ABT-869)] | 3 | 3.87 | 1.34 | 0.36 | 2.29 | 1.08 | 2.02 | 4.44 | 0.54 | 6.66 | -0.27 | 4 | 2.06 | 4.52 | 2.81 | 1.72 | 1.34 | 3.05 | 4.49 | 0.94
3 | O=c1c(-c2ccc(O)cc2)coc2cc(O)cc(O)c12 [Genistein] | 0.67 | 0.54 | 0.86 | -0.01 | 1.11 | 0.55 | 0.12 | 0.77 | 0.12 | 1.14 | -0.59 | 0.72 | 1.28 | 0.16 | -0.02 | 0.33 | 0.97 | 1.28 | -1.28 | 1.58
